Assay outcomes: PubChem BioAssay, National Center for Advancing Translational Sciences (NCATS)
Rab9 prom act – Rab9 promoter activation. Potency, µM (titrated, usually from 9.22 µM), usual class: activators. AID 485297. 2.8% of 320,000 active. Huh7 Rab9 promoter-luciferase reporter, luminescence, 24 h; also: nearly all actives have a fitted effect of over 60% in size
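Stable Rab9-luc Huh7, 1500 cells/well, 2 h settle; cmpd in DMSO, 24 h, 37 °C/5% CO2; luciferase reagent 10 min RT; luminescence.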
NPC1 prom act – NPC1 promoter activation; Huh7 NPC1 promoter luciferase reporter, 24 h; Potency, µM (series often up to 9.22 µM), usual class: activators; 2.4% of 320,000 active; AID 485313; also: nearly all actives have a fitted effect of over 60% in size
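Stably transfected Huh7 (NPC1 promoter→luciferase), 1500 cells/well in Opti-MEM + 10% FBS, 2 h settle, then compound 24 h at 37 °C. Luminescence after 10 min with Amplite reagent.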
FLuc modulator – firefly luciferase modulation, counter-screen for miR-21 project | P08659 | purified FLuc, Km substrates, luminescence inhibition | Potency, µM (doses to about 57.5 µM), usual class: inhibitors | 6.9% of 360,000 active | AID 588342; also: nearly all actives have a fitted effect of over 55% in size
Target sequence (P08659 whole entry, looked up): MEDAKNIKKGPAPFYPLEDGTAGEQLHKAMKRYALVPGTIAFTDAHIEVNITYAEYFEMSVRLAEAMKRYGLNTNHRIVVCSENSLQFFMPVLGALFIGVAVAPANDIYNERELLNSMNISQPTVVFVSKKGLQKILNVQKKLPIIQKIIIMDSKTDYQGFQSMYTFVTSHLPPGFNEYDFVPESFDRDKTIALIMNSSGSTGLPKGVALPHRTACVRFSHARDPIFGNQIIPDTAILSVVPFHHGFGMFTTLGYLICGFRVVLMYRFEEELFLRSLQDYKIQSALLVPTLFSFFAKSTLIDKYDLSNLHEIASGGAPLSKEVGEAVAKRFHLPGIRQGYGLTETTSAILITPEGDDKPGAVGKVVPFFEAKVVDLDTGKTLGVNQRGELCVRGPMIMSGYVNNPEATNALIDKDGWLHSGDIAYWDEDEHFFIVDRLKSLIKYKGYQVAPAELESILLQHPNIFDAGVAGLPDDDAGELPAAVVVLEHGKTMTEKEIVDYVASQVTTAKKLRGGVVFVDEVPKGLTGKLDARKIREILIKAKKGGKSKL
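Purified P. pyralis luciferase (10nM final) with 10uM D-luciferin and 10uM ATP (Km levels) in 50mM Tris acetate pH 7.5, 10mM Mg acetate, 0.01% Tween-20, 0.05% BSA; qHTS 6-point titration, ~60 µM downward; luminescence read.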
ELG1 repair inh – blocks ELG1-dependent DNA repair in HEK293T cells; HEK293T ELG1-luciferase reporter, luminescence, 16 h; DNA damage induced by 5-fluorouridine; Potency, µM (doses to about 46.1 µM), actives largely listed as inhibitors; 2.3% of 330,000 active; AID 504467; also: nearly all actives have a fitted effect of over 55% in size
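Step one: seed 2,000 cells per well. Step two: pin-transfer compound or DMSO alongside 5-fluorouridine. Step three: incubate 16 hr, 37 °C, 5% CO2. Step four: add ONE-Glo, wait 30 min, read luminescence.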
SMN2 splice up – increases expression of the SMN2 splice variant. HEK293 SMN2-luciferase splicing reporter, luminescence, 30-36 h. 2.8% of 210,000 active. AID 1458. Potency, µM (titrated, usually from 46.1 µM), usual class: activators; also: nearly all actives have a fitted effect of over 55% in size
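HEK293 cells carry an SMN2 […]–luciferase reporter in which exon 7 inclusion puts luciferase in frame. Cells were plated 10-12 h before compound addition, then incubated 30-36 h at 37C. ONE-Glo luminescence was read; sodium butyrate at 4.5 mM final served as control.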
ELG1 genotoxic – genotoxicity induction in ELG1-luciferase HEK293T cells | 1.3% of 330,000 active | Potency, µM (series often up to 46 µM), usual class: activators | HEK293T ELG1-luciferase reporter, luminescence, 16 h; also: nearly all actives have a fitted effect of over 60% in size
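Genotoxicity was scored as increased ELG1-luciferase reporter signal, measured by ONE-Glo luminescence (30 min, room temperature). Compound or vehicle exposure of the HEK293T reporter cells lasted 16 hr at 37°C.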
Of the large screens only hits and unclear results are named; the others gave an inactive call; ! = not confirmed by another sample. This is a sample that favours compounds with a hit; in the whole collection about 9.2% have one here. Calls follow the shape of the dose curve; as a rule, active = well fitted curve in the direction sought with a large enough effect; inconclusive = small, poorly fitted or top-dose-only effect, or another doubt; inactive = no such curve, though single readings can be large; an effect the other way counts as inactive or inconclusive.

Cc1ccc(Cn2cnc3c(cnn3C(C)(C)C)c2=O)cc1	ELG1 repair inh 16.4µM (no result: SMN2 splice up)
COc1ccc(OCC(=O)Nc2cccc(-c3nc4ccccc4[nH]3)c2)cc1	NPC1 prom act inconclusive, FLuc modulator 9.5µM, ELG1 repair inh inconclusive, SMN2 splice up inconclusive
Cn1cc(/C=C/C(=O)c2ccccc2)c2ccccc21	Rab9 prom act 1.3µM, NPC1 prom act 1.6µM, FLuc modulator 0.54µM, ELG1 repair inh inconclusive, ELG1 genotoxic 1.8µM (no result: SMN2 splice up)
O=C(NCc1nc2ccccc2[nH]1)c1cccc(Cl)c1	none (no result: Rab9 prom act, NPC1 prom act, ELG1 repair inh, ELG1 genotoxic)
CCCCn1c(-c2ccco2)nc2ccccc2c1=O	none
COc1cccc(NC(=S)NC(=O)/C=C/c2ccc(F)cc2)c1	none (no result: SMN2 splice up)
COc1ccc(NC(=O)C2CCCN2S(=O)(=O)c2cccc3cccnc23)cc1OC (stereo not given)	none
CCOc1ccc(C(=O)NCCCCNC(=O)c2ccc(OCC)cc2)cc1	Rab9 prom act inconclusive, NPC1 prom act 3.5µM, FLuc modulator inconclusive, ELG1 repair inh inconclusive, ELG1 genotoxic inconclusive (no result: SMN2 splice up)
CCN(CC)S(=O)(=O)c1ccc2nc(NC(=O)c3ccccc3OC)sc2c1	none (no result: Rab9 prom act, NPC1 prom act, ELG1 repair inh, SMN2 splice up, ELG1 genotoxic)
Cc1ccc(C2=NC(c3ccccc3)=Nc3ccc(Cl)cc3N2)cc1	FLuc modulator 10.7µM (no result: Rab9 prom act, NPC1 prom act, ELG1 repair inh, ELG1 genotoxic)
COCCN(CCOC)Cc1c(O)ccc2c1O/C(=C\c1ccco1)C2=O	none (no result: SMN2 splice up)
CC(=O)Nc1ccc(SCC(=O)c2cc(C)n(CC(F)(F)F)c2C)cc1	Rab9 prom act 2.8µM, NPC1 prom act 3.2µM, ELG1 repair inh inconclusive, ELG1 genotoxic inconclusive
Cc1ccc(CN2CCN(C3CCN(C(=O)Nc4ccc(C)cc4Cl)CC3)C(=O)C2=O)cc1	none (no result: Rab9 prom act, NPC1 prom act, ELG1 repair inh, SMN2 splice up, ELG1 genotoxic)
O=C(NCc1ccncc1)C(=O)N/N=C/c1ccc(OCc2ccccc2)cc1	ELG1 repair inh inconclusive, ELG1 genotoxic inconclusive
Cc1ccc(NC(=O)CN2CCc3cc4c(cc3C2C)OCCCO4)cc1 (stereo not given)	ELG1 repair inh 18µM (no result: SMN2 splice up)
COc1ccc(/C=C2\N=C(SC)NC2=O)cc1	FLuc modulator inconclusive (no result: Rab9 prom act, NPC1 prom act, ELG1 repair inh, ELG1 genotoxic)
Cc1ccc(C(=O)NNS(=O)(=O)c2ccc(F)cc2)cc1	ELG1 repair inh inconclusive (no result: SMN2 splice up)
COC(=O)c1ccc(/C=C/c2ccc3cccc(OC)c3n2)cc1	FLuc modulator 5.36µM, ELG1 repair inh inconclusive
COc1ccc(C2C(=O)c3ccccc3C2=O)cc1	Rab9 prom act inconclusive, NPC1 prom act inconclusive, FLuc modulator 5.4µM, ELG1 repair inh inconclusive, SMN2 splice up 4µM!, ELG1 genotoxic inconclusive
COc1cc(/C=C/c2ccc3cccc(O)c3n2)cc(Br)c1OC	Rab9 prom act 3.98µM, NPC1 prom act 2.82µM, FLuc modulator 4.78µM, ELG1 repair inh inconclusive, ELG1 genotoxic 23.1µM (no result: SMN2 splice up)
COC(=O)c1ccc(COc2ccccc2/C=N/NC(=O)c2cccnc2)cc1	FLuc modulator 21µM, ELG1 repair inh inconclusive
Cc1cc2ncc(-c3cccs3)nc2cc1C	Rab9 prom act 4µM, NPC1 prom act 0.89µM, FLuc modulator 0.34µM, ELG1 repair inh inconclusive, ELG1 genotoxic inconclusive (no result: SMN2 splice up)
CCCn1c(=O)c(C(=O)NNS(=O)(=O)c2ccc(Cl)cc2)c(O)c2ccccc21	none
CCCc1cc(=O)n2[nH]c(-c3cccc(Br)c3)cc2n1	Rab9 prom act inconclusive, NPC1 prom act 2.8µM, FLuc modulator 5.4µM, ELG1 repair inh inconclusive, ELG1 genotoxic inconclusive (no result: SMN2 splice up)
c1ccc2c(N3CCCCCC3)nc(-c3ccncc3)nc2c1	ELG1 repair inh 7.31µM
CSc1cccc(NC(=O)c2cccc3cccnc23)c1	NPC1 prom act inconclusive, FLuc modulator 6.7µM, ELG1 repair inh inconclusive, ELG1 genotoxic inconclusive (no result: SMN2 splice up)
O=C(/C=C/c1ccc2c(c1)OCO2)Nc1nncs1	Rab9 prom act 2µM, NPC1 prom act 2.24µM, FLuc modulator 2.13µM, ELG1 genotoxic inconclusive (no result: SMN2 splice up)
COc1ccc(C(=O)NCC(=O)OCCCOC(=O)CNC(=O)c2ccc(OC)c(OC)c2)cc1OC	none (no result: SMN2 splice up)
CC(C)C(=O)Nc1ccc(NC(=O)c2ccc([N+](=O)[O-])cc2Cl)cc1	none
Cc1ccc(NC(=O)C2(C)Cc3ccccc3C(=O)O2)cc1 (stereo not given)	none
O=C(NCc1ccccn1)Nc1ccc(Cl)cc1Cl	Rab9 prom act inconclusive, NPC1 prom act 3.16µM, FLuc modulator inconclusive, ELG1 repair inh inconclusive, ELG1 genotoxic inconclusive (no result: SMN2 splice up)
COc1ccc(C(=O)NCC(=O)OCC(=O)N2CCc3ccccc32)cc1	FLuc modulator inconclusive
COc1ccccc1NC(=O)N1CCN(c2ccnc3cc(Cl)ccc23)CC1	ELG1 repair inh 12µM (no result: SMN2 splice up)
COc1ccc2c(c1)CCc1c-2n[nH]c1C(=O)O	FLuc modulator 10.7µM
CCOC(=O)C1=C(C)NC(C)=C(C(=O)OCC)C1C(=O)OCC(=O)c1ccc2c(c1)OCCO2	ELG1 repair inh 2.9µM
COc1ccc(C(=O)Nc2ccccc2C(=O)NCc2cccnc2)cc1OC	ELG1 repair inh inconclusive (no result: SMN2 splice up)
COC(=O)c1ccc(COc2cccc3c2CCN(Cc2cccc(C)c2)C3=O)o1	ELG1 repair inh inconclusive
O=[N+]([O-])c1ccc(Cl)c(S(=O)(=O)Nc2cccc(-c3ccc(N4CCOCC4)nn3)c2)c1	Rab9 prom act inconclusive, NPC1 prom act inconclusive, FLuc modulator 2.4µM, ELG1 repair inh inconclusive, ELG1 genotoxic 10µM (no result: SMN2 splice up)
C=CCn1c(C)cc(C(=O)COC(=O)/C=C/c2cccc(OC)c2)c1C	FLuc modulator inconclusive
